The structures appear in SMILES notation. “And” between values parts separate entries of the source, which are not always exact repeats. Identical values can stand only once. The source made the active and inactive calls.

In assay [1] the test system is Human papillomavirus type 1a protein E7 (residues 44-93). As to the kind of experiment: small molecules binding HPV E7 44-93 – biochemical, small-molecule microarray, residues 44-93, 635 nm fluorescence, primary screen (AID 1108).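 Further: E7 fragment applied at 1 µg/mL in TBST for 1 h at 4 C; score combines spot fluorescence with its signal to noise ratio.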 To be noted: fluorescence 635 nm, higher = more signal.
Assay [2] is described as follows: hepatitis C replication reporter changes, two-sided – Huh7 cells, luciferase reporter, HCV replication inhibitor project, primary screen (AID 1109).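 Further: huh7 hepatoma cells harbouring a luciferase neomycin HCV replicon reporter; luciferase luminescence as measure of HCV replicon replication; test concentration not given here.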 The settings on record: Huh7 HCV replicon luciferase reporter, 48 h; higher = more signal. A general note: In a reporter assay the amount or activity of a reporter protein is the signal.
For assay [3], the target named is Left-right determination factor 2 (Homo sapiens) (UniProt O00292). As to the kind of experiment: small molecules binding LEFTY2 protein – biochemical, small-molecule microarray, 635 nm fluorescence scan, primary screen (AID 1110). To be noted: higher = more signal.
Chain of Left-right determination factor 2 (Homo sapiens) (O00292 whole entry, looked up): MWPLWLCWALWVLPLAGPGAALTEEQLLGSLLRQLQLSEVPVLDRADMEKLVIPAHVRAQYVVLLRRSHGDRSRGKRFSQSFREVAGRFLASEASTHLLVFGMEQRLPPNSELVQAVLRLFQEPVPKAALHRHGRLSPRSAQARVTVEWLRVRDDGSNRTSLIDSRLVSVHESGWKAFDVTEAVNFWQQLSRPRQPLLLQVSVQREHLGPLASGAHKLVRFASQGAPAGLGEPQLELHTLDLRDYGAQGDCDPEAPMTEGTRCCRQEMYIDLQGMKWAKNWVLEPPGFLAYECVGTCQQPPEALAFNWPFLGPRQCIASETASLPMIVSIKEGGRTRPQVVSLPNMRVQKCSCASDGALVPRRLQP
In assay [4] the target is Calmodulin-1 (Homo sapiens) (UniProt P0DP23). As to the kind of experiment: small molecules binding calmodulin-1 with EGTA – biochemical, small-molecule microarray, Cy5-labelled CALM1, profiling panel (AID 1111).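 Further: labelled calmodulin applied in Tris saline Tween buffer holding calcium plus EGTA and DTT.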 To be noted: Cy5-CALM1 binding fluorescence, higher = more signal.
For assay [5] the target is unchanged. Put plainly: small molecules binding Ca-loaded calmodulin-1 – biochemical, small-molecule microarray, Cy5-labelled CALM1, plus calcium, artefact control for SMM control-protein annotation, profiling panel (AID 1112).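 Further: score merges spot fluorescence with signal to noise from triplicate slides.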 To be noted: Cy5-CALM1 binding fluorescence, higher = more signal.
A short description of assay [6]: probe aWnt5a binding to arrayed compounds – biochemical, biotinylated probe, 635/667 nm fluorescence, primary screen (AID 1113).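 Further: score merges 667 nm fluorescence intensity with signal-to-noise per printed feature.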 The settings on record: small-molecule microarray, higher = more signal.
Assay [7] in a line: probe aShh binding to arrayed compounds – biochemical, biotinylated probe, 635/667 nm fluorescence, primary screen (AID 1114).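 Further: probe is biotin-labelled aShh protein from a stem cell growth factor screen; measures binding of labelled protein to compounds printed on the slide; score merges feature fluorescence at 667 nm with signal-to-noise.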 To be noted: small-molecule microarray, higher = more signal.
Assay [8] can be described thus: probe aNog binding to arrayed compounds – biochemical, biotinylated probe, 635/667 nm fluorescence, primary screen (AID 1115).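 Further: probe is biotinylated aNog protein used at 0.15 µg/mL for 1 h at 4 C; z-score combines 667 nm fluorescence of each spot with its signal to noise.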 To be noted: small-molecule microarray, higher = more signal.
Assay [9] concerns the target Torsin-1A-interacting protein 1 (Homo sapiens) (UniProt Q5JTV8). As to the kind of experiment: compound microarray binding of lysate hLAP1 – cell lysate, small-molecule microarray, COS7 lysate, 635/667 nm fluorescence, primary screen (AID 1116). To be noted: 635 nm fluorescence, higher = more signal.
In assay [10] the target is Alpha-bungarotoxin (Bungarus multicinctus) (UniProt P60615). Put plainly: compounds binding labelled alpha-BTX control protein – biochemical, small-molecule microarray, Alexa647 label, 635/667 nm fluorescence, artefact control for SMM control protein annotation, profiling panel (AID 1117). To be noted: alpha-BTX-A647 binding fluorescence, higher = more signal.
Chain of Alpha-bungarotoxin (Bungarus multicinctus) (P60615 whole entry, looked up): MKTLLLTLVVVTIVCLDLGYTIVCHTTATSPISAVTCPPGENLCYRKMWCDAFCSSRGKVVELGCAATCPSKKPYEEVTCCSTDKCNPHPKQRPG
The target of assay [11] is Albumin (Bos taurus) (UniProt P02769). As to the kind of experiment: compounds binding labelled BSA control protein – biochemical, small-molecule microarray, Alexa647 label, 635/667 nm fluorescence, artefact control for SMM control protein annotation, profiling panel (AID 1118).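 Further: score merges 667 nm emission intensity and signal-to-noise per printed compound spot.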 To be noted: BSA-A647 binding, fluorescence 635 nm, higher = more signal.
Chain of Albumin (Bos taurus) (P02769 whole entry, looked up): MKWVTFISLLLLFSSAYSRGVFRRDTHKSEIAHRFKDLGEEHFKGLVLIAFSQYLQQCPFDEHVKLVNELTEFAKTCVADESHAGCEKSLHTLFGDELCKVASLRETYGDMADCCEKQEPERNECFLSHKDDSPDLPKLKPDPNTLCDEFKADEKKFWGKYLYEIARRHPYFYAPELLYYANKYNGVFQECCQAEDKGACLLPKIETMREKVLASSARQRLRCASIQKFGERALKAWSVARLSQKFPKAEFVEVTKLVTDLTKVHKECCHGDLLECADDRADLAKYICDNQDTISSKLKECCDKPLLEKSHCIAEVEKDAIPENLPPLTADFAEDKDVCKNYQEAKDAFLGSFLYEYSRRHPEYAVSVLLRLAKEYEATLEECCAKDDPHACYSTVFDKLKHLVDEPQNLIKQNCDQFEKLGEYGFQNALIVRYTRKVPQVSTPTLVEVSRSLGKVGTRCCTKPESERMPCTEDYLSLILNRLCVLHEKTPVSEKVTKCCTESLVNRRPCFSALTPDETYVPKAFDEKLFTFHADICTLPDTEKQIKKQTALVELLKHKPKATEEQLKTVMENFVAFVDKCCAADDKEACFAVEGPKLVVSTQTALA
The nature of assay [12]: probe aXIP binding to arrayed compounds – biochemical, NeuroSMM set, 635/667 nm fluorescence, primary screen (AID 1119).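 Further: probe is the protein aXip251-270 applied at 1 µg/mL to compound-printed slides; binding of probe to printed compounds measured as 667 nm fluorescence plus signal to noise.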 To be noted: small-molecule microarray, higher = more signal, called active from +8 up or from −8 down.
The nature of assay [13]: probe aNOTCH3 binding on compound microarray – biochemical, small-molecule microarray, 635/667 nm fluorescence, primary screen (AID 1120).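 Further: probe is a biotin-tagged antibody raised against NOTCH3 rather than NOTCH3 protein; score merges spot fluorescence near 667 nm with spot signal to noise.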 To be noted: higher = more signal.
A short description of assay [14]: probe aNOTCH2 binding on compound microarray – biochemical, small-molecule microarray, 635/667 nm fluorescence, primary screen (AID 1121).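 Further: score merges feature fluorescence read at 667 nm with its signal to noise.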 The settings on record: higher = more signal.
Assay [15] addresses Carbonic anhydrase 2 (Homo sapiens) (UniProt P00918). As to the kind of experiment: compounds binding carbonic anhydrase 2 – biochemical, small-molecule microarray, Alexa647-labelled CAII, profiling panel (AID 1122). The settings on record: CAII-A647 binding fluorescence, higher = more signal.
The nature of assay [16]: COS7 lysate on small-molecule microarray, probe aHis, 635 nm (AID 1123).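 Further: z-score combines 667nm fluorescence intensity with signal-to-noise per printed compound spot.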 To be noted: COS7 cell lysate, fluorescence, higher = more signal.
Assay [17] is described as follows: probe aLAP1 signal on lysate-treated microarray – cell lysate, small-molecule microarray, COS7 lysate, primary screen (AID 1124).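 Further: lysate comes from COS7 cells expressing LAP1 and is applied at 0.3 µg/mL; score merges spot fluorescence near 667 nm with signal-to-noise over triplicate slides.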 To be noted: probe aLAP1, fluorescence, higher = more signal.
Assay [18] relates to Sam68 (KHDRBS1). Put plainly: compounds binding KHDRBS1 protein – biochemical, small-molecule microarray, 635 nm fluorescence, primary screen (AID 1125).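 Further: score merges 667 nm channel intensity with signal to noise over triplicate slides.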 The settings on record: higher = more signal.
In assay [19] the test system is Chordin-like protein 2 (CHRDL2). As to the kind of experiment: compounds binding chordin-like 2 – biochemical, small-molecule microarray, 635 nm fluorescence, primary screen (AID 1126).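 Further: printed compound slides probed with Chrdl2 protein at 4 µg/mL for 1 h at 4 C; score merges 667 nm emission intensity with signal to noise over three replicate slides.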 The settings on record: fluorescence 635 nm, higher = more signal.
Assay [20] addresses Concanavalin-A (Canavalia ensiformis) (UniProt P02866). As to the kind of experiment: compounds binding concanavalin A lectin – biochemical, small-molecule microarray, Alexa647 label, 635 nm, artefact control for SMM control protein annotation, primary screen (AID 1127).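 Further: z combines 667 nm emission intensity with signal-to-noise across three replicate slides.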 To be noted: ConA-A647 binding fluorescence, higher = more signal.

Chain of Torsin-1A-interacting protein 1 (Homo sapiens) (Q5JTV8 whole entry, looked up): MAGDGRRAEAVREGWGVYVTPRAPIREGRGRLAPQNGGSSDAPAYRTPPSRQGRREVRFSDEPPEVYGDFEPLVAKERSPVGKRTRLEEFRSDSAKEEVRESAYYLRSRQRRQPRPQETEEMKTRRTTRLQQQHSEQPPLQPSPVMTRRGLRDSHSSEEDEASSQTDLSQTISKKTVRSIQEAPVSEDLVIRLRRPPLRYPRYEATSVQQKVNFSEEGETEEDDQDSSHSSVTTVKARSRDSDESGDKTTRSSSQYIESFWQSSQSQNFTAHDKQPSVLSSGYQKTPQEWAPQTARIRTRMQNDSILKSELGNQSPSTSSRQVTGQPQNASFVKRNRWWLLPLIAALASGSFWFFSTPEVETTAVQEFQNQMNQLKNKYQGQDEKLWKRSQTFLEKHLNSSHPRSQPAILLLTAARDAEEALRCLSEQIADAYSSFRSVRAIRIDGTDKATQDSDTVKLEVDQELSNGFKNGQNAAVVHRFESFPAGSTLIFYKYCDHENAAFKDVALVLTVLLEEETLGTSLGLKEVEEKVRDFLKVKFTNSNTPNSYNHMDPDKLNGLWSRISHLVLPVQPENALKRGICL
Chain of Concanavalin-A (Canavalia ensiformis) (P02866 whole entry, looked up): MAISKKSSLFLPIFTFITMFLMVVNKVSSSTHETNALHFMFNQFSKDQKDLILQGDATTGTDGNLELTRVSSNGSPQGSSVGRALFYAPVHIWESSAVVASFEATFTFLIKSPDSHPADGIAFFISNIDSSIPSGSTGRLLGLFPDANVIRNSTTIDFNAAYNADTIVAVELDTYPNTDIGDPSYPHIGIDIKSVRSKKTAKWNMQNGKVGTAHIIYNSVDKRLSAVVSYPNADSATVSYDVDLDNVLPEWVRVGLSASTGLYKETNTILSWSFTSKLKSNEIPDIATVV

On to `C=CCN(CCCC)C(=O)C1N(c2c(Cl)cccc2CO)C(=O)C2C(C(=O)O)C3C=CC21O3` (stereo not given), for which the composite z-score was -1.84 and 0.389 in [1]; -3.23 and -2.18 in [3]; -0.623 and -0.783 in assay [4]; 0.713 and -0.0889 in assay [5]; -0.144 and -0.0894 in assay [6]; 0.151 and -0.279 in [7]. For the same molecule, the composite z-score was 0.0107 and 0.242 in [8]; -0.529 and -0.927 in assay [9]; -0.406 and -1.31 in assay [10]; -0.817 and -0.128 in assay [11]; -0.408 and 0.539 in assay [13]; -0.173 and 0.608 in assay [14]. The composite z-score in [15] was -0.748 and 0.955; in [16], -0.455 and 1.89; in [17] it was -0.111 and -0.125; in assay [18], -0.818 and -1; in assay [19], -1.4 and -1.99; in [20], -1.69 and -2.68. Also, the z-score in [2] was -0.325 and -0.567. The composite Z-score in [12] was -0.533 (inactive) and 0.273 (inactive).

In the case of `C=CCN(Cc1ccccc1)C(=O)C1N(CCCCCCO)C(=O)C2C(C(=O)O)C3C=CC21O3` (stereo not given), the composite z-score in assay [1] is -0.352 and -1.02; in [3] it was -2.37 and -4.16; in assay [4] it was -0.326 and -0.505; in [5], 0.498 and 0.722; in assay [6] it was -0.219 and -0.332; in [7], -0.0709 and -0.0035. Moreover, the composite z-score was -0.0211 and -0.316 in [8]; 0.193 and 0.0816 in [9]; -1.13 and -1.12 in assay [10]; -0.198 and 0.768 in assay [11]; -0.541 and -0.445 in assay [13]; -0.14 and -0.154 in [14]. Also, the composite z-score was 0.812 and 0.904 in assay [15]; -0.376 and -0.155 in assay [16]; -0.694 and -0.332 in [17]; -0.442 and -1.97 in assay [18]; -3.18 and -2.25 in assay [19]; -0.588 and -2.21 in [20]. In assay [2], the z-score was 0.0022 and 0.118. The composite Z-score in assay [12] is -0.461 (inactive) and -0.2 (inactive).

Regarding `COCn1c2ccccc2c2nnc(C(C)=O)nc21`, the composite z-score in [1] was -0.421 and 0.238; in assay [3], 0.486 and 0.305; in assay [4], -0.338 and -0.015; in assay [5] it was -0.462 and -0.409; in assay [6], -0.182 and -0.124; in assay [7], -0.282 and -0.0769. Moreover, the composite z-score in assay [8] is -0.294 and -0.158; in [9], 0.184 and 0.0111; in assay [10], 0.0727 and 0.378; in assay [11], -0.565 and -0.0926; in assay [13], -0.0647 and 0.106; in assay [14] it was -0.131 and -0.126. The composite z-score in assay [15] was 0.158 and -0.258; in assay [16] it was -0.0769 and 0.263; in assay [17], 0.325 and 0.155; in [18], 0.132 and 0.584; in assay [19] it was 0.488 and 0.54; in assay [20] it was 0.133 and -0.0846. The z-score in assay [2] is -0.366 and 0.141. For the same molecule, the composite Z-score in [12] was -0.158 (inactive) and -0.123 (inactive).

Take `CO[C@@H]1C=CCC(=O)N2CCC[C@H]2C(=O)OC[C@H](C)C(=O)OC[C@H]1C`: the composite z-score in assay [1] was 0.172; in assay [3] it was 0.96; in assay [4], -0.594; in assay [5], -1.16; in assay [6], -0.202; in assay [7] it was -0.352. Moreover, the composite z-score was -0.216 in assay [8]; 0.568 in assay [9]; -0.0037 in assay [10]; 0.987 in assay [11]; -0.0077 in assay [13]; 0.012 in [14]. For the same molecule, the composite z-score is 0.403 in assay [15]; -0.555 in [16]; -0.795 in [17]; 0.216 in [18]; 1.01 in assay [19]; -0.607 in [20]. In [2], the z-score turned out to be 0.182. Besides, the composite Z-score in assay [12] was 0.392 (inactive).

Regarding `COC(=O)C1=C(C)N(Cc2ccccc2)C2=C(C(C)=O)[C@H](c3ccccc3)[C@@](O)(C(=O)OC)C(=O)N2[C@@H]1c1ccccc1`, the composite z-score in [1] was 0.895 and -1.59; in [3], 0.64 and -0.705; in assay [4], -0.271 and -0.503; in [5], 0.004 and -0.587; in [6], -0.0944 and 0.0102; in assay [7], 0.151 and -0.0146. In addition, the composite z-score in assay [8] was -0.205 and -0.342; in assay [9], -0.0984 and -0.136; in assay [10] it was 0.538 and -0.436; in [11] it was 0.695 and -0.583; in assay [13], -0.0362 and -0.182; in [14], -0.0907 and -0.124. For the same molecule, the composite z-score in [15] is 0.301 and -0.459; in assay [16], 0.275 and -0.666; in assay [17], -0.209 and -0.312; in assay [18] it was 1.17 and -1.23; in [19], 0.564 and 0.437; in assay [20] it was 0.365 and -0.139. For the same molecule, the z-score in assay [2] is -0.396 and 0.347. Besides, the composite Z-score in assay [12] is 0.124 (inactive) and 0.115 (inactive).
